This is a sample that favours compounds with a hit; in the whole collection about 1.1% have one here.
OPRM1-OPRD1 ag: OPRM1-OPRD1 heterodimerization agonism. P35372+P41143. cells, luminescence. activation, % at 9.3 µM. hit rate 0.3% among 340,000. AID 504326;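 also: 0% = vehicle-treated cells and 100% = reference agonist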
HTR5A inv ag: inverse agonist of human HTR5A in OPRM1-OPRD1 counter-screen; inhibition, % at 9.3 µM; HTR5A cell line, luminescence, inverse agonism; P47898; AID 504634; hit rate 0.083% among 340,000; in the data active = inhibition mostly above about 23%, no sharp cut-off; inactive = mostly below about 18%;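 also: 0% = cells with DMSO and 100% = no-cell wells with DMSO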
MOR-DOR inv ag: inverse agonist of human OPRM1-OPRD1 heterodimerization; AID 504357; cell-based MOR-DOR heterodimer luminescence, inverse agonism; hit rate 0.21% among 340,000; P35372+P41143; inhibition, % at 9.3 µM; in the data active = inhibition above about 22%, passing the limit was not always enough;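 also: 0% = cells with DMSO and 100% = wells without cells with DMSO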
HTR5A ag ctr: counter-screen for OPRM1-OPRD1 agonists: human HTR5A agonism; hit rate 0.61% among 340,000; HTR5A agonist assay, luminescence, cell-based; activation, % at 9.3 µM; P47898; in the data active = activation mostly above about 9.5%, no sharp cut-off; inactive = mostly below about 7.6%;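 also: 0% = cells with vehicle only and 100% = reference agonist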
OPRM1-D1 ag cf: confirmation of human OPRM1-OPRD1 heterodimerization agonists | shares compounds with OPRM1-OPRD1 ag | cells, MOR-DOR heterodimerization, luminescence complementation | activation, % at 9.3 µM | hit rate 45% among 830;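 also: 0% = vehicle-treated cells and 100% = reference agonist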
HTR5A ag ctr2: counter-screen for OPRM1-OPRD1 agonists: human HTR5A agonism. AID 504905. shares compounds with OPRM1-OPRD1 ag. hit rate 8% among 830. HTR5A agonist counterscreen, cell luminescence. activation, % at 9.3 µM; in the data active = activation above about 17%;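 also: 0% = vehicle-treated cells and 100% = reference agonist response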
Starred values were filed as active, the others as inactive; i = inactive; . = not tested or not shown. Rule as the data show it, unless noted: active = activation above about 18%; inactive = the rest.

SMILES | OPRM1-OPRD1 ag | HTR5A inv ag | MOR-DOR inv ag | HTR5A ag ctr | OPRM1-D1 ag cf | HTR5A ag ctr2
Nc1cc(C(F)(F)F)ccc1C(=O)O | -1 | 12 | 4 | -4 | . | .
CCOc1ccc(OCCCC(=O)N2CCN(S(=O)(=O)c3ccc(Cl)cc3)CC2)cc1 | -1 | -13 | 7 | 0 | . | .
Cc1ccccc1C(=O)NCc1nnc(SCC(=O)N2CCN(c3ccccc3)CC2)n1C | -1 | -17 | 6 | 3 | . | .
Oc1ccccc1CNc1ccc(Br)cn1 | 71* | -48 | -423 | 32* | 60* | 27*
Cc1cc([N+](=O)[O-])ccc1NC(=O)CSc1nncn1-c1ccccn1 | 0 | 6 | 0 | -3 | . | .
COc1ccc(-n2c3c(cc(C(=O)NNc4ccccc4)c2=O)C(=O)CC(C)(C)C3)cc1 | 129* | 4 | i | -2 | 0 | 3
CCC(c1ccccc1)C(CC)c1cc(O)c(O)c(O)c1 (stereo not given) | 18* | -4 | -95 | 1 | -1 | -2
CC(=O)NC1=NC(=O)/C(=C/c2cc(C)n(-c3ccc(NC(C)=O)cc3)c2C)S1 | 60* | -47 | -312 | -3 | 14 | 4
CCOC(=O)C1(CCOc2ccccc2)CCN(Cc2cnc(C)s2)CC1 | 72* | 7 | -397 | -2 | 80* | -1
CN1CCC(CC(C(=O)N2CCCC2)(c2ccccc2)c2ccccc2)C1 (stereo not given) | 63* | 1 | -307 | 0 | 4 | -1
COc1ccc2c(c1)c(N=NC(N)=S)c(O)n2CC(=O)c1ccccc1 | 19* | -29 | -110 | 7 | 15 | 8
Oc1cccc(C(=S)N2CCN(Cc3ccccc3)CC2)c1 | 32* | 16 | -172 | -2 | 5 | 0
COc1ccc(/C=C/C(=O)Nc2ccccc2C(=O)NCC(c2ccc(OC)cc2)N(C)C)cc1 (stereo not given) | 22* | -15 | -117 | 6 | -1 | -1
CCCCn1c(=N)n(CC(O)COc2ccc(C)cc2)c2ccccc21 (stereo not given) | 5 | -2 | -25 | 1 | . | .
CCOC(=O)c1sc2nc(SCC(=O)NCc3ccco3)n(Cc3ccccc3)c(=O)c2c1C | 150* | 2 | i | 0 | 2 | 3
CC(C)(C)OC(=O)N[C@H](C(=O)OC(C)(C)C)c1ccc2c(c1)OCO2 | 1 | -25 | -7 | 9 | . | .
O=C1C=C(NCCc2cc(Br)c(O)c(Br)c2)C(=O)c2ncccc21 | 36* | -25 | -157 | 6 | 10 | 4
CN(C(=O)COC(=O)C1CCN(S(=O)(=O)c2c(Cl)cccc2Cl)CC1)C1CCS(=O)(=O)C1 (stereo not given) | -1 | -3 | 4 | 1 | . | .
COC(=O)c1cccc(C23CC4(C2)[C@H](CN(Cc2cccnc2)[C@@H]4c2ccccc2)C3c2ccc(Cl)nc2)c1 (stereo not given in full) | 23* | -5 | -127 | -2 | 29* | 0
CN(C)C(CNC(=S)Nc1ccccc1)c1cccnc1 (stereo not given) | 108* | -28 | i | 8 | 103* | 1
Cc1ccc(C)c(N2CCN(C(=S)Nc3ccc4nc(N5CCN(C)CC5)cc(C)c4c3)CC2)c1 | 18* | -27 | -91 | 9 | 22* | 4
O=C(CNC(=O)N1CC(=O)Nc2ccccc21)Nc1cc(Cl)ccc1Cl | -3 | -7 | 16 | 3 | . | .
CSCC[C@H](NC(=O)Cc1c(C)c2cc3c4c(oc3cc2oc1=O)CCCC4)C(=O)O | -3 | 13 | 14 | -3 | . | .
Cc1cc(C(=O)CSc2nc(N)cc(=O)[nH]2)c(C)n1CC1CCCO1 (stereo not given) | -2 | 6 | 11 | -1 | . | .
CSc1ccccc1NC(=O)N1CCCC(C(=O)c2ccc3c(c2)OCO3)C1 (stereo not given) | -2 | 1 | 9 | 1 | . | .
Cc1ccc(C(=O)NCc2ccco2)cc1S(=O)(=O)N1CCCC1 | -2 | 15 | 13 | 2 | . | .
COc1ccc(OC)c(S(=O)(=O)N(C)CC(=O)N2CCN(c3ccc(F)cc3)CC2)c1 | 0 | 6 | -3 | -2 | . | .
Cc1ccc(-c2nn(-c3cccc(F)c3)cc2CN2CCN(c3ccccn3)CC2)o1 | 37* | 24 | -195 | 6 | -5 | 1

Source: PubChem (The Scripps Research Institute Molecular Screening Center)
